From PubChem BioAssay (EPA / NIEHS)
Inconclusive results are not listed. Active and inactive are the calls of the source. How the source made its calls, unless noted: active means hit-call score of the fitted dose curve at least 0.9, where 1 is the maximum; inconclusive means response in the unintended direction; inactive means score below 0.9.

Tests used:
[1] = Tanguay_ZF_120hpf_PFIN_legacy: (Legacy) Oregon State University Tanguay Lab 120 Hour Post-fertilization zebrafish Assay for Pectoral Fin Malformation (AID 2283648);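 further: each larva judged yes or no for fin defect by brightfield with dead larvae skipped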
Procedure, shortened: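 Dechorionated Tropical 5D wild-type zebrafish embryos, one per well, statically exposed from 6 to 120 hpf at 28C with 0.64% DMSO final. Pectoral fin malformation scored present/absent by brightfield at 120 hpf; not scored in dead embryos.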

[2] = Tanguay_ZF_120hpf_PIG_legacy: (Legacy) Oregon State University Tanguay Lab 120 Hour Post-fertilization zebrafish Assay for Pigmentation Malformation (AID 2283650)
Procedure, shortened: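 Dechorionated Tropical 5D wild-type embryos, one per well from 6 hpf, statically exposed at 28C in the dark until 120 hpf, 0.64% DMSO final. Pigmentation scored present/absent by brightfield microscopy; dead embryos not scored; fitted versus DMSO.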

[3] = Tanguay_ZF_120hpf_CIRC_legacy: (Legacy) Oregon State University Tanguay Lab 120 Hour Post-fertilization zebrafish Assay for Circulatory Malformation (AID 2283651)
Procedure, shortened: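 Using wild-type Tropical 5D zebrafish, we exposed dechorionated embryos from 6 to 120 hpf in embryo medium with 0.64% DMSO. Circulatory defects were scored as present or absent; 5uM trimethyltin chloride served as positive control.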

[4] = Tanguay_ZF_120hpf_SWIM_legacy: (Legacy) Oregon State University Tanguay Lab 120 Hour Post-fertilization zebrafish Assay for Swim Bladder Malformation (AID 2283654);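 further: swim bladder malformation in each larva scored yes or no under brightfield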
Procedure, shortened: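 Dechorionated wild-type Tropical 5D zebrafish embryos, one per well from 6 hpf, were statically exposed at 28C until 120 hpf in 0.64% DMSO. Swim bladder malformation scored as present/absent by brightfield microscopy; not scored in dead larvae.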

[5] = CCTE_Simmons_CellTiterGLO_HEK293T: Viability Assessment in CCTE's Assays for Thyroperoxidase (TPO) Inhibition, Simmons Lab (AID 2283665);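 on AC50: cells exposed to compound for 24 h before readout; actives reduce ATP signal below DMSO vehicle meaning cytotoxicity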
Procedure, shortened: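 Cytotoxicity counter-screen: human HEK293T cells in low-serum (1% FBS) medium receive test chemical, 5 nM to 87.5 uM final, for 24 h; ATP is quantified by luciferase luminescence.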

[6] = Tanguay_ZF_120hpf_TR_legacy: (Legacy) Oregon State University Tanguay Lab 120 Hour Post-fertilization zebrafish Assay for Touch Response (AID 2283667)
Procedure, shortened: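 Tropical 5D wild-type zebrafish embryos statically exposed to 120 hpf at 28°C, sealed and dark-covered, 0.64% DMSO final; touch response scored as present/absent by brightfield microscopy at 120 hpf. Trimethyltin chloride 5 uM positive control; dead embryos not scored.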

[7] = CCTE_Padilla_ZF_144hpf_TERATOSCORE: (Legacy) CCTE's 144 Hour Post-fertilization zebrafish Assay Teratoscore, Padilla Lab (AID 2283679; active means hit-call score of the fitted dose curve at least 0.9, where 1 is the maximum; inactive means score below 0.9;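 on AC50: zebrafish embryos with chorions exposed by immersion from 6-8 hpf to 5 dpf with daily renewal; teratogenicity score from eye scoring of death hatching and malformations at 144 hpf; higher score means more developmental defects relative to DMSO baseline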)
Procedure, shortened: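 Larvae scored by eye at 144 hpf for death, hatching and malformations after a day in clean Hanks'. Before that, daily-renewed exposure at 80 uM (0.4% DMSO, 26C) from roughly 6-8 hpf through 5 dpf, 4 embryos per chemical.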

[8] = Tanguay_ZF_120hpf_ActivityScore_legacy: (Legacy) Oregon State University Tanguay Lab 120 Hour Post-fertilization zebrafish Assay Score for Activity (AID 2283742)
Procedure, shortened: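 Dechorionated Tropical 5D embryos, one per well from 6 hpf, statically exposed to 120 hpf at 28 °C in 0.64% DMSO. Mortality and malformations scored binary by brightfield microscopy; activity score combines 18 endpoints, fitted positively versus DMSO.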

[9] = system: Thyroperoxidase (TPO), gene 445522; experiment: CCTE_Simmons_GUA_TPO: CCTE's Guaiacol Assay for Thyroperoxidase (TPO) Inhibition, Simmons Lab (AID 2283750)
Procedure, shortened: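 Porcine thyroid microsomes (25 ug) in 200mM potassium phosphate, preincubated 30 s at 37C with compound (8 concentrations, 5 nM–87.5 uM) and 35mM guaiacol; 1mM H2O2 starts reaction. Absorbance change at 450nm over first 80 s; loss of signal versus DMSO, three replicates.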

[10] = Tanguay_ZF_120hpf_TRUN_legacy: (Legacy) Oregon State University Tanguay Lab 120 Hour Post-fertilization zebrafish Assay for Truncated Body (AID 2283655)
Procedure, shortened: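 Single dechorionated zebrafish embryos received test chemical from 6 hpf in 0.64% DMSO, kept at 28C. At 120 hpf, brightfield inspection noted any truncated body.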

[11] = STM_H9_OrnithineISnorm_perc: Stemina devTOX quickPredict H9 human embryonic stem cell (hESC)-based Assay for Ornithine (ORN) Metabolite Biomarker, Normalized (AID 2283712; active means hit-call score of the fitted dose curve at least 0.9, where 1 is the maximum; inactive means score below 0.9;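 further: ornithine released into spent medium during last day measured by mass spectrometry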)
Procedure, shortened: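 Cells: undifferentiated H9 hESC. Dosing: 72 h, media replaced every 24 h. Sample: final 24-h conditioned media, 40% acetonitrile. Read: UPLC-HRMS ornithine area vs 13C standard, % DMSO control.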

[12] = STM_H9_CystineISnorm_perc: Stemina devTOX quickPredict H9 human embryonic stem cell (hESC)-based Assay for Cystine (CYSS) Metabolite Biomarker, Normalized (AID 2283713; active means hit-call score of the fitted dose curve at least 0.9, where 1 is the maximum; inactive means score below 0.9)
Procedure, shortened: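 Secreted cystine was measured by UPLC-HRMS in H9 hESC medium after 72h compound exposure with 24-hourly replenishment. Values are standard-normalized areas relative to 0.1% DMSO.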

[13] = system: Thyroperoxidase (TPO), gene 54314; experiment: CCTE_Simmons_AUR_rTPO: CCTE's Amplex UltraRed Assay for Thyroperoxidase (TPO) Inhibition, Simmons Lab (AID 2283662);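 on AC50: potency for loss of signal meaning inhibition of peroxidase activity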
Procedure, shortened: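 Rat thyroid microsomes (5 ug protein) were incubated with test compound (8 concentrations, 5 nM–87.5 uM final, 0.5% DMSO), 25 uM Amplex UltraRed and 300 uM H2O2 in 200 mM phosphate buffer for 30 min at 37C in the dark; fluorescence read at 544/590 nm.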

[14] = CEETOX_H295R_MTT_cell_viability: Viability Assessment in the CeeTox HT-H295R MTT Assay (AID 2283718; active means hit-call score of the fitted dose curve at least 0.9, where 1 is the maximum; inactive means score below 0.9)
Procedure, shortened: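 Human H295R adrenal cells, prestimulated 48 h with 10 uM forskolin, were exposed 48 h to chemicals in 0.1% DMSO. Viability was measured in the same wells by MTT (0.5 mg/ml, 4 h, 37 C), absorbance 570/650 nm, as percent of controls.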

[15] = read-out: kallikrein-3 (KLK3), KLK3 (gene 354); experiment: LTEA_HepaRG_KLK3: Life Technologies and Expression Analysis (LTEA) Assay for kallikrein-3 (KLK3) using HepaRG (AID 2283652; active means hit-call score of the fitted dose curve at least 0.9, where 1 is the maximum; inactive means score below 0.9); conditions: mRNA level, 48 h; actives raise or lower the signal
Procedure, shortened: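 Differentiated human HepaRG cells in serum-free induction medium exposed 48 h in duplicate, eight-point half-log series from 100 uM in 0.5% DMSO. KLK3 mRNA by qRT-PCR, normalised to ACTB, GAPDH, POLR2A; bidirectional fit versus DMSO.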

[16] = read-out: solute carrier (SLC22A6), SLC22A6 (gene 9356); experiment: LTEA_HepaRG_SLC22A6: Life Technologies and Expression Analysis (LTEA) Assay for solute carrier (SLC22A6) using HepaRG (AID 2283653; active means hit-call score of the fitted dose curve at least 0.9, where 1 is the maximum; inactive means score below 0.9); conditions: mRNA level, 48 h; actives raise or lower the signal
Procedure, shortened: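 Gene-expression endpoint in HepaRG hepatic cells: duplicate 8-point concentration-response, highest 100 uM, 48 h treatment in serum-free medium with 0.5% DMSO. SLC22A6 expression measured by qRT-PCR, normalised to ACTB/GAPDH/POLR2A.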

[17] = read-out: solute carrier (SLC10A1), SLC10A1 (gene 6554); experiment: LTEA_HepaRG_SLC10A1: Life Technologies and Expression Analysis (LTEA) Assay for solute carrier (SLC10A1) using HepaRG (AID 2283657; active means hit-call score of the fitted dose curve at least 0.9, where 1 is the maximum; inactive means score below 0.9); conditions: mRNA level, 48 h; actives raise or lower the signal
Procedure, shortened: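 HepaRG cells (single lot) exposed 48 h in serum-free induction medium, 8-point half-log series from 100 uM top in 0.5% DMSO, duplicate. SLC10A1 mRNA by qRT-PCR normalised to ACTB, GAPDH, POLR2A; bidirectional fit versus DMSO.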

[18] = read-out: matrix metalloproteinase-1 (MMP1), MMP1 (gene 4312); experiment: LTEA_HepaRG_MMP1: Life Technologies and Expression Analysis (LTEA) Assay for matrix metalloproteinase-1 (MMP1) using HepaRG (AID 2283658; active means hit-call score of the fitted dose curve at least 0.9, where 1 is the maximum; inactive means score below 0.9); conditions: mRNA level, 48 h; actives raise or lower the signal
Procedure, shortened: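 In this screen, human liver HepaRG cultures receive each chemical in duplicate for 48 h (top 100 uM, 0.5% DMSO). MMP1 expression is then quantified by TaqMan qRT-PCR with ACTB/GAPDH/POLR2A normalization.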

[19] = read-out: Cytochrome P450 (CYP24A1_1), CYP24A1 (gene 1591); experiment: LTEA_HepaRG_CYP24A1_1: Life Technologies and Expression Analysis (LTEA) Assay for Cytochrome P450 (CYP24A1_1) using HepaRG (AID 2283671; active means hit-call score of the fitted dose curve at least 0.9, where 1 is the maximum; inactive means score below 0.9); conditions: mRNA level, 48 h; actives raise or lower the signal
Procedure, shortened: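 Differentiated human HepaRG cells in serum-free induction medium, exposed 48 h in duplicate to eight half-log concentrations from 100 uM top, 0.5% DMSO. Transcript measured by TaqMan qRT-PCR, normalised to ACTB, GAPDH, POLR2A; bidirectional fitting versus DMSO.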

[20] = STM_H9_OrnCyssISnorm_ratio: Stemina devTOX quickPredict H9 human embryonic stem cell (hESC)-based Assay for Ornithine (ORN):Cystine (CYSS) Ratio (AID 2283714)
Procedure, shortened: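 Undifferentiated H9 hESCs exposed 72 h, media and compound replaced every 24 h; final 24-h conditioned media deproteinized and analysed by UPLC-HRMS against C13 spike-ins. Value is the internal-standard-normalized ORN/CYSS ratio versus 0.1% DMSO.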

Measured: AC50

[N-]=[N+]=[N-]
inactive: [1] | [2] | [3] | [4] | [5] | [6] | [7] | [8]
active: [9] 26.5 µM

O=C(O)C1C(C(=O)O)C2(Cl)C(Cl)=C(Cl)C1(Cl)C2(Cl)Cl (stereo not given)
inactive: [1] | [2] | [3] | [4] | [10] | [6] | [11] | [12] | [8]

Nc1cc2c3c(c1)C(c1ccccc1)=N[C@@H](NC(=O)c1cccnc1)C(=O)N3CC2
active: [13] 23.1 µM
inactive: [1] | [2] | [3] | [4] | [10] | [5] | [6] | [14] | [8] | [9]

O=[N+]([O-])c1ccccc1
inactive: [1] | [3] | [4] | [10] | [6] | [11] | [12] | [8]

CC(C)(C)OOC(C)(C)C
inactive: [1] | [2] | [3] | [15] | [16] | [4] | [10] | [17] | [18] | [19] | [8]

CCOP(=S)(OCC)SCSCC
active: [13] 20.5 µM | [5] 13.6 µM
inactive: [1] | [2] | [3] | [4] | [10] | [6] | [7] | [8]

CCOC(=O)c1ccccc1C(=O)OCC
inactive: [1] | [2] | [3] | [4] | [10] | [6] | [11] | [12] | [14] | [8]

c1ccc(OP(Oc2ccccc2)Oc2ccccc2)cc1
active: [13] 8.68 µM
inactive: [1] | [2] | [3] | [4] | [10] | [5] | [6] | [14] | [8]

CCCCc1ccccc1
inactive: [1] | [2] | [3] | [4] | [10] | [6] | [8]

CCNc1nc(Cl)nc(NC(C)(C)C)n1
inactive: [1] | [2] | [3] | [4] | [10] | [6] | [7] | [14] | [8]

O=P1(N(CCCl)CCCl)NCCCO1 (stereo not given)
inactive: [1] | [2] | [3] | [4] | [10] | [8]

OCC1CO1 (stereo not given)
inactive: [1] | [2] | [3] | [10] | [6] | [8]

Cc1ccc(O)cc1C
inactive: [1] | [2] | [3] | [4] | [10] | [6] | [8]

CCC1(c2ccccc2)C(=O)N=C(O)NC1=O (stereo not given)
active: [11] 0.0967 µM
inactive: [1] | [2] | [3] | [4] | [10] | [13] | [5] | [6] | [12] | [20] | [8]

CCCCCCCc1ccc(O)cc1
active: [13] 10.2 µM | [5] 10.1 µM | [7] 6.11 µM
inactive: [1] | [2] | [3] | [4] | [10] | [6] | [8]
